# Test results published in publication PMC7862700, “An all-to-all approach to the identification of sequence-specific readers for epigenetic DNA modifications on cytosine”.
# Tests used:
# Experiment in all cases: DAPPL (digital affinity profiling via proximity ligation, sequencing); 10 mM Tris-HCl pH 7.5, 50 mM NaCl, 1 mM DTT, 4% glycerol, room temperature, 30 min; GST-TFs on glutathione beads, 16-mer random dsDNA library, 0.1% formaldehyde crosslink after washing; high values mean tight binding
# [1] = molecular target: T1, FEV (Homo sapiens, UniProt Q99581 1-238); settings: protein: recombinant; tags: N-terminal GST; dsDNA, one strand shown
# T1 sequence: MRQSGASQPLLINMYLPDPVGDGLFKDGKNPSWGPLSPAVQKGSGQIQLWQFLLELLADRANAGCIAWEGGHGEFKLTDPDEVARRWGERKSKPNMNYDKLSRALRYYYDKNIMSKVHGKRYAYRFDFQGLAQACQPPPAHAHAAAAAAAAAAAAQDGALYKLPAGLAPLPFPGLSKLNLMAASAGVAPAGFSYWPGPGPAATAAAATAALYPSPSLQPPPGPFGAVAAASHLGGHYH
# Outline: (§1)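 Beads coated with glutathione captured GST-fused human transcription factors that had been expressed in yeast, and the factors were then given DNA barcodes and pooled with a tag-only sample. The pools were incubated with 200 nmole of a random double-stranded 16-mer DNA library in Tris/NaCl/DTT/glycerol buffer for 30 min at room temperature, washed, crosslinked with 0.1% formaldehyde and proximity-ligated with BsaI/T4 ligase at 37 °C for 1 h. PCR amplification and Illumina NextSeq500 sequencing came last. Binding signal is each hexamer's read frequency for a factor divided by its frequency for the tag-only sample.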
# [2] = molecular target: ETV5 (Homo sapiens, UniProt P41161 1-510); settings: protein: recombinant; tags: N-terminal GST; dsDNA, one strand shown
# Outline: as §1
# [3] = molecular target: HSF1 (Homo sapiens, UniProt Q00613 1-529); settings: protein: recombinant; tags: N-terminal GST; chain copies: 3; dsDNA, one strand shown
# Outline: as §1
# [4] = molecular target: T2, SPIC (Homo sapiens, UniProt Q8N5J4 1-248); settings: protein: recombinant; tags: N-terminal GST; dsDNA, one strand shown
# T2 sequence: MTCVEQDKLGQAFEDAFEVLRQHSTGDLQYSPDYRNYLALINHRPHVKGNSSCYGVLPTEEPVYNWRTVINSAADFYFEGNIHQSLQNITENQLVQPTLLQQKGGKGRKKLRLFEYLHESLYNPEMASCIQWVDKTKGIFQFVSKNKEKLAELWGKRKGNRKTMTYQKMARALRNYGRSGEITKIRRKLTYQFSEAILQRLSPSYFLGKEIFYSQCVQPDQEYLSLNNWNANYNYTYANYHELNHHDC
# Outline: as §1
# [5] = molecular target: ELF4 (Homo sapiens, UniProt Q99607 1-663); settings: protein: recombinant; tags: N-terminal GST; dsDNA, one strand shown
# Outline: as §1
# [6] = molecular target: T3, ELK4 (Homo sapiens, UniProt P28324-2 1-405); settings: protein: recombinant; tags: N-terminal GST; dsDNA, one strand shown
# T3 sequence: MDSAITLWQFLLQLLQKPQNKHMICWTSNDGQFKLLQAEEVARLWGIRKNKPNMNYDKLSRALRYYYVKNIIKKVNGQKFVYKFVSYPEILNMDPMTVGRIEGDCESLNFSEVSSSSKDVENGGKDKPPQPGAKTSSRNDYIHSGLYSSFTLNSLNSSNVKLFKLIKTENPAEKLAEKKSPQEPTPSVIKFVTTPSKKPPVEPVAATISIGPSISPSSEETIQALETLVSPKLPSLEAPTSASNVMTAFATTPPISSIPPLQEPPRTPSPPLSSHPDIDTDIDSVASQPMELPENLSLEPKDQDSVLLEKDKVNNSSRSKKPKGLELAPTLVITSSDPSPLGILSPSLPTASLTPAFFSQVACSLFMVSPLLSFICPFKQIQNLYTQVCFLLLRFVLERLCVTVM
# Outline: as §1
# [7] = molecular target: T4, ETV2 (Homo sapiens, UniProt O00321 1-342); settings: protein: recombinant; tags: N-terminal GST; dsDNA, one strand shown
# T4 sequence: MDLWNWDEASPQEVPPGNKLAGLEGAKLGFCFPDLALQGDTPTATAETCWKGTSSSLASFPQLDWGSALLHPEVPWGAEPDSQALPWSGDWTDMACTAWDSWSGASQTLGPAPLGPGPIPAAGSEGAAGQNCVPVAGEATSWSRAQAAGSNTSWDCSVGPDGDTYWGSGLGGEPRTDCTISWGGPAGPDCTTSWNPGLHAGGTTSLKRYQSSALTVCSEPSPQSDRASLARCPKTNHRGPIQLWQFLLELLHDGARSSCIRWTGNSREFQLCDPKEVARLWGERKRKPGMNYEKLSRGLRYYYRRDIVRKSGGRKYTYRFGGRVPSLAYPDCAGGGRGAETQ
# Outline: as §1
# [8] = molecular target: T5, ELF3 (Homo sapiens, UniProt P78545 1-371); settings: protein: recombinant; tags: N-terminal GST; dsDNA, one strand shown
# T5 sequence: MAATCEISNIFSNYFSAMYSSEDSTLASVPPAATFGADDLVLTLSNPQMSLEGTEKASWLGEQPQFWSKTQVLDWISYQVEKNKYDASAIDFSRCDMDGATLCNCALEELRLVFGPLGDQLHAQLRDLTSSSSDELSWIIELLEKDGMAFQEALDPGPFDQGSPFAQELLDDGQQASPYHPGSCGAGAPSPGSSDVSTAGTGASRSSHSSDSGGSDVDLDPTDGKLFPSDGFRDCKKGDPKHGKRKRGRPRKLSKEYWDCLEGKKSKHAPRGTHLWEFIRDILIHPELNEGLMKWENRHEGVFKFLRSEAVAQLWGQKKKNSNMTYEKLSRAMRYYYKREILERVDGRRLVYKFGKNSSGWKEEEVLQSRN
# Outline: as §1
# [9] = molecular target: CRX (Homo sapiens, UniProt O43186 1-299); settings: protein: recombinant; tags: N-terminal GST; dsDNA, one strand shown
# Outline: as §1
# [10] = molecular target: ETV1 (Homo sapiens, UniProt P50549 1-477); settings: protein: recombinant; tags: N-terminal GST; dsDNA, one strand shown
# Outline: as §1
# [11] = molecular target: T6, ERF (Homo sapiens, UniProt P50548 1-548); settings: protein: recombinant; tags: N-terminal GST; dsDNA, one strand shown
# T6 sequence: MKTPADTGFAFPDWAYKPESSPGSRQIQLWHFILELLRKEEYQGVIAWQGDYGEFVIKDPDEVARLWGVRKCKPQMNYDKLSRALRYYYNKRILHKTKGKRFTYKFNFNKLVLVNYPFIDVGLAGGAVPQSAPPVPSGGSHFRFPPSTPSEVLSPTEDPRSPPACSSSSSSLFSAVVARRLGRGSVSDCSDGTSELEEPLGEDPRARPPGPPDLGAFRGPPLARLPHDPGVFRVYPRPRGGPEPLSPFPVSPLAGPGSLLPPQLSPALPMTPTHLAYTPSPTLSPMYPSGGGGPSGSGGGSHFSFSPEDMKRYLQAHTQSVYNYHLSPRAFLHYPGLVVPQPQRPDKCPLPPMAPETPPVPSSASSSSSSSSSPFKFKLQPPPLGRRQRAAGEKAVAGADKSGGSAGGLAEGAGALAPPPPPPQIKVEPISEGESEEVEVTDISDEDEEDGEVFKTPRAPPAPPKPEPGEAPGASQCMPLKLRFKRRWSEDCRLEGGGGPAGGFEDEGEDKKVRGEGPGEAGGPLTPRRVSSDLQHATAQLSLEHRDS
# Outline: as §1
# [12] = molecular target: T7, ETV3L (Homo sapiens, UniProt Q6ZN32 1-361); settings: protein: recombinant; tags: N-terminal GST; dsDNA, one strand shown
# T7 sequence: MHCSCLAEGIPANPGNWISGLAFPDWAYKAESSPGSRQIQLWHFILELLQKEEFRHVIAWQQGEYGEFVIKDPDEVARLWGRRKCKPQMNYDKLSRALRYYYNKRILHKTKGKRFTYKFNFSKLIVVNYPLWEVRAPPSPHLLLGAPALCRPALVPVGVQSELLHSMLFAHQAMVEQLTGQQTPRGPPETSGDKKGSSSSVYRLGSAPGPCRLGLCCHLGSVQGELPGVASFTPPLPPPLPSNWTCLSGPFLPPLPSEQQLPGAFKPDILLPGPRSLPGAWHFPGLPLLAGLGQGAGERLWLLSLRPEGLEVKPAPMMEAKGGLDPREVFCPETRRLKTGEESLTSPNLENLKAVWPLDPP
# Outline: as §1
# [13] = molecular target: T8, ETS2 (Homo sapiens, UniProt P15036 1-469); settings: protein: recombinant; tags: N-terminal GST; dsDNA, one strand shown
# T8 sequence: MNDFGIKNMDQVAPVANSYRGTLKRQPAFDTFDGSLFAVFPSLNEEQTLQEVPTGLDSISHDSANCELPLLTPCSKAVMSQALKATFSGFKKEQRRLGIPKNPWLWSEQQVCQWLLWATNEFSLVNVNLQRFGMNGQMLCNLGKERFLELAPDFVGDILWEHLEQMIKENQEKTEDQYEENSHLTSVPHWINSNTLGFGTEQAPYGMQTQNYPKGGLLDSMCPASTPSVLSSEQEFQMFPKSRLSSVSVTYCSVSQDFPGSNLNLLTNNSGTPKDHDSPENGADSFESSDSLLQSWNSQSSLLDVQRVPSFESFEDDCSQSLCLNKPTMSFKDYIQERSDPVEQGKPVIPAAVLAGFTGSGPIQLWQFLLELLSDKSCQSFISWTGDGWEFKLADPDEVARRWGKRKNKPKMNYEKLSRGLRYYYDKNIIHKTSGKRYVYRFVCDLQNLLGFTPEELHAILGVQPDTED
# Outline: as §1
# [14] = molecular target: T9, SPDEF (Homo sapiens, UniProt O95238 1-335); settings: protein: recombinant; tags: N-terminal GST; dsDNA, one strand shown
# T9 sequence: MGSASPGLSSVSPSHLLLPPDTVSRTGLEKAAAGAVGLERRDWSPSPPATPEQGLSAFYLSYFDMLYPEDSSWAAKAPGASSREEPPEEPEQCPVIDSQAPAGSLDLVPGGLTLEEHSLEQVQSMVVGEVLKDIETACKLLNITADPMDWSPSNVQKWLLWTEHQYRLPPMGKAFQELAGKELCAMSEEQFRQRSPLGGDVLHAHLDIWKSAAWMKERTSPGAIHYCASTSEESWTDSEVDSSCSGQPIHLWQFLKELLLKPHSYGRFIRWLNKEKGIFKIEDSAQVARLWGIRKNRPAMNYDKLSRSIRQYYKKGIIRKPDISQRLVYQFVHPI
# Outline: as §1
# [15] = molecular target: T10, ETV7 (Homo sapiens, UniProt Q9Y603 1-341); settings: protein: recombinant; tags: N-terminal GST; dsDNA, one strand shown
# T10 sequence: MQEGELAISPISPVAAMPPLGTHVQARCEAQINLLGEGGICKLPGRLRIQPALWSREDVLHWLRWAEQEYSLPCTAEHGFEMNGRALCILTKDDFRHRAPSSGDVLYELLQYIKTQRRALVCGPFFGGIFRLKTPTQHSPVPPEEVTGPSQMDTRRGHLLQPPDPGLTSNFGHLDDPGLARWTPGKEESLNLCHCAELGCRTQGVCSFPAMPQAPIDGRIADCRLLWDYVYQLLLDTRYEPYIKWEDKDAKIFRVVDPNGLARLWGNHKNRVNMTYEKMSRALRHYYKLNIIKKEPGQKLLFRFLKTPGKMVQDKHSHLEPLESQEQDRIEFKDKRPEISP
# Outline: as §1
# [16] = molecular target: T11, ELF5 (Homo sapiens, UniProt Q9UKW6-2 1-255); settings: protein: recombinant; tags: N-terminal GST; dsDNA, one strand shown
# T11 sequence: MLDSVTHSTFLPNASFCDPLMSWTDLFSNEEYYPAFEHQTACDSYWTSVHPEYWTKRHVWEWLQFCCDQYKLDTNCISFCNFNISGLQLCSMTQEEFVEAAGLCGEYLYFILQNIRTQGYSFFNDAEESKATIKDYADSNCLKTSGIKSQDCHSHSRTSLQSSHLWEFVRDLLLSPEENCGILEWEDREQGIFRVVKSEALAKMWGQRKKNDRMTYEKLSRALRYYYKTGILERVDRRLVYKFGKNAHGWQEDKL
# Outline: as §1
# [17] = molecular target: T12, ETV3 (Homo sapiens, UniProt P41162-2 1-143); settings: protein: recombinant; tags: N-terminal GST; dsDNA, one strand shown
# T12 sequence: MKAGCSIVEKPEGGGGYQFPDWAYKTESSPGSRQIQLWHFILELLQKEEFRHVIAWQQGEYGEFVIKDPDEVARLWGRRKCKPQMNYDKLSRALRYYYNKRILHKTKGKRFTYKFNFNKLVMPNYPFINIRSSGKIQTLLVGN
# Outline: as §1
# [18] = molecular target: ETV6 (Homo sapiens, UniProt P41212 1-452); settings: protein: recombinant; tags: N-terminal GST; dsDNA, one strand shown
# Outline: as §1
# ETV5, sequence (P41161 whole entry): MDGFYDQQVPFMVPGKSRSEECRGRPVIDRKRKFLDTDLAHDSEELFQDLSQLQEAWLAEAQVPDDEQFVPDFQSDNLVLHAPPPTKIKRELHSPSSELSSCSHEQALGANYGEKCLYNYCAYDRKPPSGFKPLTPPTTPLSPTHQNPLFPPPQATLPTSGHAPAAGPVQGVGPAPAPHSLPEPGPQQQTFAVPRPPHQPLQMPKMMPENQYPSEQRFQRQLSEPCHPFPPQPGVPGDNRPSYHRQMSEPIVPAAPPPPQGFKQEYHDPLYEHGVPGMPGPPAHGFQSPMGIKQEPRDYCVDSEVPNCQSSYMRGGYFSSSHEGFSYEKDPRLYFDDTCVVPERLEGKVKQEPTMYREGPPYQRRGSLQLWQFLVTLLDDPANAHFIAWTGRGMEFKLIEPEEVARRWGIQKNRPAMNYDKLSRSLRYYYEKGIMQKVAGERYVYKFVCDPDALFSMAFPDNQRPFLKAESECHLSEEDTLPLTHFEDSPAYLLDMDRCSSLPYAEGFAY
# ETV1, sequence (P50549 whole entry): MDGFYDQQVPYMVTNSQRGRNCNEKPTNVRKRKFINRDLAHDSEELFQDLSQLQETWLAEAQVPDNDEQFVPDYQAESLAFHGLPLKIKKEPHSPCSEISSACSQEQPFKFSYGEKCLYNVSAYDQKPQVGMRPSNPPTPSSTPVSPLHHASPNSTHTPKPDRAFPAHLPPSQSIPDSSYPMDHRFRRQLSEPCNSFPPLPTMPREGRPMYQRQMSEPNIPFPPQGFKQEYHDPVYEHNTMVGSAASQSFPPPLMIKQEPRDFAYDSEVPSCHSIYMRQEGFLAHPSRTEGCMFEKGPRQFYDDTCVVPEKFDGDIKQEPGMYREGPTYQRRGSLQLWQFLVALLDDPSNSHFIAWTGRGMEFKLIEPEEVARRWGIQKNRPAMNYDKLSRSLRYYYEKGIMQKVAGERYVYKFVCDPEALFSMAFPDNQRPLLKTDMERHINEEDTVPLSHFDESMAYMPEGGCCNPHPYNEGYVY
# ETV6, sequence (P41212 whole entry): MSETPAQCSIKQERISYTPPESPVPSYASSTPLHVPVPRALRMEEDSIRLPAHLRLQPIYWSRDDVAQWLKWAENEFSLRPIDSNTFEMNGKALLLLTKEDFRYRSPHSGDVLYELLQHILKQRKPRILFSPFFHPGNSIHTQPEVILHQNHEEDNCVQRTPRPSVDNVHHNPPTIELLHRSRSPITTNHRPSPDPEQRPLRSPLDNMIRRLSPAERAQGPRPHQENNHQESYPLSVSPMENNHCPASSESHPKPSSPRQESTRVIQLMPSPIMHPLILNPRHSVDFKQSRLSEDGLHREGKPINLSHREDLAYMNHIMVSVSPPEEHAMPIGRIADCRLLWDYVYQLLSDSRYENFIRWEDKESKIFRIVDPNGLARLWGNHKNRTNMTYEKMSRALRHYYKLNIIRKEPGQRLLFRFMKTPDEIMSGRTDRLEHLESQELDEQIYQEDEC
# ELF4, sequence (Q99607 whole entry): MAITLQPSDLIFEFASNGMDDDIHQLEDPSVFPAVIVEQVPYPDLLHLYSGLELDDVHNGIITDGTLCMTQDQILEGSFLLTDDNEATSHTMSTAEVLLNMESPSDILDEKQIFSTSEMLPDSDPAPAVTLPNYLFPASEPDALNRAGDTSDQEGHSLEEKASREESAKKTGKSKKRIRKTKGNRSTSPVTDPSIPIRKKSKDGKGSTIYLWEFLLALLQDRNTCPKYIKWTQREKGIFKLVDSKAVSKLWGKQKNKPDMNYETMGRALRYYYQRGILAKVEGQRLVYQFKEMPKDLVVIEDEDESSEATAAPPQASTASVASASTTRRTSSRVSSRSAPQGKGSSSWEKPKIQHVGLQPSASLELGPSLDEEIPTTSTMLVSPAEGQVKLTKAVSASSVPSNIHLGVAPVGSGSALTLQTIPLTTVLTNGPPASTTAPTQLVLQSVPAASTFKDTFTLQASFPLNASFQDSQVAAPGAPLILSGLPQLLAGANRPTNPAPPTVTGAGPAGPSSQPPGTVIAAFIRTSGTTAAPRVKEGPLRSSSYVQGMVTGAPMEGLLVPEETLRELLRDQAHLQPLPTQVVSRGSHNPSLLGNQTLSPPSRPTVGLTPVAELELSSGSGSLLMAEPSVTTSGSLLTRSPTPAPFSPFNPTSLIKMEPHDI
# HSF1, sequence (Q00613 whole entry): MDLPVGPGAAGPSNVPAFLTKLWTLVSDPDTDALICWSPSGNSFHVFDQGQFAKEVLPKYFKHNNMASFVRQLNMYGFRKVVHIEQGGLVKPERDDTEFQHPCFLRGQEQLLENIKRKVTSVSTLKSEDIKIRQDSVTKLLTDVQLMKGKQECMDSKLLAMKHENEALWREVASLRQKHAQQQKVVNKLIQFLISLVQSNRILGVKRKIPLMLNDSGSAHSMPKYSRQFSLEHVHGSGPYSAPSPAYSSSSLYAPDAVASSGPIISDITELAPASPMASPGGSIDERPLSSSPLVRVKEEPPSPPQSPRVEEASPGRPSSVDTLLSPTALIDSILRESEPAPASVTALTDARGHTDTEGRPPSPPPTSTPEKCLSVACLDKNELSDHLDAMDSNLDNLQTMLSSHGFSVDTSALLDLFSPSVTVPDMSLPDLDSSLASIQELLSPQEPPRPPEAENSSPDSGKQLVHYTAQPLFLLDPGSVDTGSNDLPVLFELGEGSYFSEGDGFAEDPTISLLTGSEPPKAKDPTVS
# CRX, sequence (O43186 whole entry): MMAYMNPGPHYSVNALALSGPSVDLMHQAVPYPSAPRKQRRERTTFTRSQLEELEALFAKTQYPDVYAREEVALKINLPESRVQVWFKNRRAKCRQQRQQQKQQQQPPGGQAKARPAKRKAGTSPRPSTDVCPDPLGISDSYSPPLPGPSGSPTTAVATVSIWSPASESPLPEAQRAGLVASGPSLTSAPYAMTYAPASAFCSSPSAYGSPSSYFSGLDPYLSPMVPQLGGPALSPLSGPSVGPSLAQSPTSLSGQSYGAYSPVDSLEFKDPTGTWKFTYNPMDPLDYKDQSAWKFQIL
sequence,measurement,setting,value
TATCTT,binding signal,[1],"1.33 fold enrichment (6-mer frequency, TF over GST control)"
same,binding signal,[2],"1.22 fold enrichment (6-mer frequency, TF over GST control)"
same,binding signal,[3],"1.48 fold enrichment (6-mer frequency, TF over GST control)"
same,binding signal,[4],"1.27 fold enrichment (6-mer frequency, TF over GST control)"
same,binding signal,[5],"1.24 fold enrichment (6-mer frequency, TF over GST control)"
same,binding signal,[6],"1.38 fold enrichment (6-mer frequency, TF over GST control)"
same,binding signal,[7],"1.53 fold enrichment (6-mer frequency, TF over GST control)"
same,binding signal,[8],"1.34 fold enrichment (6-mer frequency, TF over GST control)"
same,binding signal,[9],"1.91 fold enrichment (6-mer frequency, TF over GST control)"
same,binding signal,[10],"1.22 fold enrichment (6-mer frequency, TF over GST control)"
same,binding signal,[11],"1.32 fold enrichment (6-mer frequency, TF over GST control)"
same,binding signal,[12],"1.41 fold enrichment (6-mer frequency, TF over GST control)"
same,binding signal,[13],"1.29 fold enrichment (6-mer frequency, TF over GST control)"
same,binding signal,[14],"1.32 fold enrichment (6-mer frequency, TF over GST control)"
same,binding signal,[15],"1.22 fold enrichment (6-mer frequency, TF over GST control)"
same,binding signal,[16],"1.4 fold enrichment (6-mer frequency, TF over GST control)"
same,binding signal,[17],"1.25 fold enrichment (6-mer frequency, TF over GST control)"
same,binding signal,[18],"1.18 fold enrichment (6-mer frequency, TF over GST control)"
